# Results as given in PubChem BioAssay AID1508601 (ICCB-Longwood Screening Facility, Harvard Medical School, 2020).
# “And” between values parts separate entries of the source, which are not always exact repeats. Equal values may be shown once. In all, about 5,700 compounds went through this assay and about 85 (1%) were called active. No stated cut-off is given here; in the data, active means p53-positive nuclei above about 36% (passing the limit was not always enough); inactive means the rest. Many of the other results were omitted from the sample, so actives are more common in it than they were. Peptide text beside a SMILES is read from it.
# Tests used:
# [1] = p53 stabilisation in HPV-positive human cells, imaging, p53-positive nuclei imaging, 24 h, 48 h (AID 1508601); settings: 24/48 h
# [2] = molecular target: Cellular tumor antigen p53 (Homo sapiens) (UniProt P04637); assay: as above; settings: 24/48 h, stronger effect = higher value
# [3] = measured here: cell number at 24 h, Library stock concentration: 80 uM
# [4] = measured here: cell number at 24 h, Library stock concentration: 400 uM
# [5] = measured here: cell number at 24 h, Library stock concentration: 2 mM
# [6] = measured here: cell number at 24 h, Library stock concentration: 3.33 mM
# [7] = measured here: cell number at 24 h, Library stock concentration: 10 mM
# [8] = measured here: cell number at 48 h, Library stock concentration: 80 uM
# [9] = measured here: cell number at 48 h, Library stock concentration: 400 uM
# [10] = measured here: cell number at 48 h, Library stock concentration: 2 mM
# [11] = measured here: cell number at 48 h, Library stock concentration: 3.33 mM
# [12] = measured here: cell number at 48 h, Library stock concentration: 10 mM
# [13] = Library stock concentration: 80 uM
# [14] = Library stock concentration: 400 uM
# [15] = Library stock concentration: 2 mM
# [16] = Library stock concentration: 3.33 mM
# [17] = Library stock concentration: 10 mM
# [18] = measured here: p53 positive nuclei at 24 h, Library stock concentration: 80 uM
# [19] = measured here: p53 positive nuclei at 24 h, Library stock concentration: 400 uM
# [20] = measured here: p53 positive nuclei at 24 h, Library stock concentration: 2 mM
# [21] = measured here: p53 positive nuclei at 24 h, Library stock concentration: 3.33 mM
# [22] = measured here: p53 positive nuclei at 24 h, Library stock concentration: 10 mM
# [23] = measured here: cell number at 24 h, concentration not given here
# [24] = measured here: cell number at 48 h, concentration not given here
# [25] = measured here: p53 positive nuclei at 24 h, concentration not given here
# Sequence of Cellular tumor antigen p53 (Homo sapiens) (P04637 whole entry, looked up): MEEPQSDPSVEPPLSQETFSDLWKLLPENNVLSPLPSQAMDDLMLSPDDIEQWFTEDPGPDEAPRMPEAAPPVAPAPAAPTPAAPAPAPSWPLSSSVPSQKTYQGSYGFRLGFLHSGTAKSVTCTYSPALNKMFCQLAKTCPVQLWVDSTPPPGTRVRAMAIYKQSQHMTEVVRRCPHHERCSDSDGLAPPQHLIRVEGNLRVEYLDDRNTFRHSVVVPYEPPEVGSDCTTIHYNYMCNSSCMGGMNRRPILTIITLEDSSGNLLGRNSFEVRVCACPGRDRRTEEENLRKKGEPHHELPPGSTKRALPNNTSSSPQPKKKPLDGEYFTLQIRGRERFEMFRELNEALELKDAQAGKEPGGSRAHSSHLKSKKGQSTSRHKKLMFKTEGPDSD
smiles,measurement,setting,value
O=C(Cc1ccc(-c2ccc(OCCN3CCOCC3)cc2)cn1)NCc1ccccc1,"nuclei count, normalised",[1]; [3],42.9%
same,"nuclei count, normalised",[1]; [4],41.4%
same,"nuclei count, normalised",[1]; [5],40%
same,"nuclei count, normalised",[1]; [6],41.1%
same,"nuclei count, normalised",[1]; [7],39.3%
same,"nuclei count, normalised",[1]; [8],27.3%
same,"nuclei count, normalised",[1]; [9],26.6%
same,"nuclei count, normalised",[1]; [10],28.3%
same,"nuclei count, normalised",[1]; [11],30.8%
same,"nuclei count, normalised",[1]; [12],26.9%
same,"p53-positive nuclei, normalised",[2]; [13],3.36% (inactive)
same,"p53-positive nuclei, normalised",[2]; [14],4.39% (inactive)
same,"p53-positive nuclei, normalised",[2]; [15],2.81% (inactive)
same,"p53-positive nuclei, normalised",[2]; [16],2.58% (inactive)
same,"p53-positive nuclei, normalised",[2]; [17],4.55% (inactive)
same,"p53-positive nuclei, normalised",[2]; [18],-0.0362%
same,"p53-positive nuclei, normalised",[2]; [19],1.51%
same,"p53-positive nuclei, normalised",[2]; [20],1.32%
same,"p53-positive nuclei, normalised",[2]; [21],0.97%
same,"p53-positive nuclei, normalised",[2]; [22],1.31%
COC(=O)C(Cc1ccccc1)NC(=O)C(N)CC(=O)O (stereo not drawn) (H-Asp-Phe-OMe; configuration not given here),"nuclei count, normalised",[1]; [6],101%
same,"nuclei count, normalised",[1]; [11],94.9%
same,"p53-positive nuclei, normalised",[2]; [16],-0.0669% (inactive)
same,"p53-positive nuclei, normalised",[2]; [21],-0.12%
CC(C)c1nc(CN(C)C(=O)NC(CCN2CCOCC2)C(=O)NC(CCC(Cc2ccccc2)NC(=O)OCc2cncs2)Cc2ccccc2)cs1 (configuration not stated),"nuclei count, normalised",[1]; [6],98.1%
same,"nuclei count, normalised",[1]; [11],96.3%
same,"p53-positive nuclei, normalised",[2]; [16],4.22% (inactive)
same,"p53-positive nuclei, normalised",[2]; [21],4.44%
C[C@H]1O[C@@H](O[C@H]2[C@@H](O)C[C@H](O[C@H]3[C@@H](O)C[C@H](O[C@H]4CC[C@]5(C)C6CC[C@]7(C)[C@@H](C8=CC(=O)OC8)CC[C@]7(O)C6CC[C@@H]5C4)O[C@@H]3C)O[C@@H]2C)C[C@H](O)[C@@H]1O (some centres not stated),"nuclei count, normalised",[1]; [23],49%
same,"nuclei count, normalised",[1]; [24],31%
same,"p53-positive nuclei, normalised",[2]; concentration not given here,16.9% (inactive)
same,"p53-positive nuclei, normalised",[2]; [25],3.09%
CC(C)OC(=O)CCC/C=C\C[C@@H]1[C@@H](/C=C/[C@@H](O)CCc2ccccc2)[C@H](O)C[C@@H]1O,"nuclei count, normalised",[1]; [23],106%
same,"nuclei count, normalised",[1]; [24],105%
same,"p53-positive nuclei, normalised",[2]; concentration not given here,0.0477% (inactive)
same,"p53-positive nuclei, normalised",[2]; [25],-0.0131%
CCN(CC)C(=O)[C@]1(c2ccccc2)CC1CN (some centres not stated),"nuclei count, normalised",[1]; [6],107%
same,"nuclei count, normalised",[1]; [11],99.9%
same,"p53-positive nuclei, normalised",[2]; [16],-0.0572% (inactive)
same,"p53-positive nuclei, normalised",[2]; [21],-0.236%
COc1cccc(CN2CCN(c3ccc4cccc(OC)c4n3)CC2)c1,"nuclei count, normalised",[1]; [23],109%
same,"nuclei count, normalised",[1]; [24],114%
same,"p53-positive nuclei, normalised",[2]; concentration not given here,0.13% (inactive)
same,"p53-positive nuclei, normalised",[2]; [25],0.279%
O=C(O)CCC/C=C\C[C@@H]1[C@@H](/C=C/[C@H](O)CCc2ccccc2)[C@H](O)C[C@@H]1O,"nuclei count, normalised",[1]; [23],107%
same,"nuclei count, normalised",[1]; [24],108%
same,"p53-positive nuclei, normalised",[2]; concentration not given here,-0.104% (inactive)
same,"p53-positive nuclei, normalised",[2]; [25],-0.0183%
O=C(O)CCCC=CCC1C(O)CC(O)C1C=CC(O)COc1cccc(Cl)c1 (configuration not stated),"nuclei count, normalised",[1]; [3],91.3%
same,"nuclei count, normalised",[1]; [4],83%
same,"nuclei count, normalised",[1]; [5],71%
same,"nuclei count, normalised",[1]; [7],62.6%
same,"nuclei count, normalised",[1]; [8],91.4%
same,"nuclei count, normalised",[1]; [9],86.3%
same,"nuclei count, normalised",[1]; [10],76.4%
same,"nuclei count, normalised",[1]; [12],62.3%
same,"p53-positive nuclei, normalised",[2]; [13],-0.163% (inactive)
same,"p53-positive nuclei, normalised",[2]; [14],-0.108% (inactive)
same,"p53-positive nuclei, normalised",[2]; [15],0.08% (inactive)
same,"p53-positive nuclei, normalised",[2]; [17],0.269% (inactive)
same,"p53-positive nuclei, normalised",[2]; [18],0.18%
same,"p53-positive nuclei, normalised",[2]; [19],0.0351%
same,"p53-positive nuclei, normalised",[2]; [20],0.0627%
same,"p53-positive nuclei, normalised",[2]; [22],-0.0194%
COC1=C2CC(C)CC(OC)C(O)C(C)C=C(C)C(OC(N)=O)C(OC)C=CC=C(C)C(=O)NC(=CC1=O)C2=O (configuration not stated),"nuclei count, normalised",[1]; [6],40.1%
same,"nuclei count, normalised",[1]; [11],28.1%
same,"p53-positive nuclei, normalised",[2]; [16],-0.0882% (inactive)
same,"p53-positive nuclei, normalised",[2]; [21],-0.356%
CCCCCN=C(N)N/N=C/c1c[nH]c2ccc(OC)cc12,"nuclei count, normalised",[1]; [23],107%
same,"nuclei count, normalised",[1]; [24],112% and 109%
same,"p53-positive nuclei, normalised",[2]; concentration not given here,-0.135% (inactive) and -0.2% (inactive)
same,"p53-positive nuclei, normalised",[2]; [25],0.0257% and -0.191%
